This excerpt belongs to a sample that is enriched for hits.
U2OS ROS induce = ROS inducers in U2OS cancer cells, primary screen, cell-based, H2DCF-DA fluorescence; ROS induction (% of piperlongumine), % at 10 µM; U2OS ROS induction; 2% of 46,000 active; in the data active means ROS induction above about 79%, passing the limit was not always enough;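 further: 0% = DMSO vehicle median and 100% = reference compound median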
* = called active by the depositor.

SMILES	U2OS ROS induce
C[C@@H]1CN([C@@H](C)CO)C(=O)c2cc(NC(=O)C3CCCCC3)ccc2O[C@@H]1CN(C)Cc1ccc(Oc2ccccc2)cc1	10.4
O=C(CCCCCCC(=O)Nc1ccccc1O)N/N=C/c1ccc(-n2ccnc2)cc1	15.2
O=C(Nc1ccccc1)c1ccc(S(=O)(=O)c2cccc(S(=O)(=O)N3CCOCC3)c2)cc1	11.5
C[C@H](CO)N1C[C@H](C)[C@@H](CN(C)Cc2ccncc2)Oc2c(NC(=O)CCCCCC(=O)Nc3ccccc3N)cccc2C1=O	5.1
COc1ccc(C#Cc2cnc3c(c2)C(=O)N([C@H](C)CO)C[C@H](C)[C@H](CN(C)C(=O)Nc2cccc4ccccc24)O3)cc1OC	147.7*
CO[C@@H](CCO)[C@@H](O)c1ccc(O)c(F)c1	11.2
C[C@@H]1CN([C@H](C)CO)C(=O)c2cccc(NC(=O)C3CCOCC3)c2O[C@@H]1CN(C)S(=O)(=O)c1ccc(Cl)cc1	4.8
O=C1c2c(O)cc(O)cc2O[C@@H](c2ccc(O)cc2)[C@H]1[C@@H]1C(=O)c2c(O)cc(O)cc2O[C@H]1c1ccc(O)cc1	4.6
CCOC(=O)c1cc(-c2ccnn2S(=O)(=O)c2cccc(C(F)(F)F)c2)on1	183.9*
C[C@@H]1CCCCO[C@H](CN(C)S(=O)(=O)c2ccccc2)[C@@H](C)CN([C@H](C)CO)C(=O)c2cc(NC(=O)Nc3ccc(C(F)(F)F)cc3)ccc2O1	80.0*
Cc1ccc(Cc2cc(C)n[nH]c2=O)cc1	9.1
C[C@@H]1CN([C@@H](C)CO)C(=O)Cc2cc(NC(=O)Nc3ccc4c(c3)OCO4)ccc2O[C@@H]1CN(C)C	99.3*
C[C@@H]1CN([C@@H](C)CO)C(=O)c2cccc(NC(=O)c3ccc(-c4nccs4)cc3)c2O[C@@H]1CN(C)Cc1ccc(Oc2ccccc2)cc1	29.7
COc1ccccc1-c1nnc(SCC(=O)c2ccc([N+](=O)[O-])cc2)o1	23.2
COc1ccc(S(=O)(=O)Nc2ccc3c(c2)C(=O)N([C@@H](C)CO)C[C@@H](C)[C@H](CN(C)CC2CCCCC2)O3)cc1	13.6
Cc1noc(C)c1S(=O)(=O)N(C)C[C@H]1Oc2ccc(NS(=O)(=O)c3ccc(F)cc3)cc2C(=O)N([C@@H](C)CO)C[C@H]1C	8.3
COc1ccc(Br)cc1/C=N/NC(=O)c1ccccc1O	-4.8
C[C@@H]1CN([C@H](C)CO)C(=O)c2cccc(NC(=O)C3CCCCC3)c2O[C@H]1CN(C)S(=O)(=O)c1ccc(F)cc1	4.8
FC(F)(F)c1nnc2n1Nc1nc3ccccc3nc1S2	703.6*
CC(=O)Nc1nonc1-c1nc2ccccc2n1Cc1ccccc1Br	11.5
C[C@@H]1CN([C@@H](C)CO)C(=O)c2cc(N(C)C)ccc2O[C@@H]1CN(C)Cc1ccc(-c2ccccc2)cc1	-1.9
COc1cc(O)cc2c1C(=O)OC(C)C2 (stereo unspecified)	17.0
Cc1ccc(-c2cc(C(=O)NCc3ccccn3)no2)cc1	-3.3
Cc1noc(C)c1NC(=O)N(C)C[C@H]1Oc2ccc(NC(=O)c3ccncc3)cc2CC(=O)N([C@H](C)CO)C[C@H]1C	-10.2
Cc1ccc(C)c(NC(=O)Cc2c(C)nc3c(-c4ccccc4)c(C)nn3c2C)c1	2.3
SMILES	U2OS ROS induce
Cc1ccc(N2C3=C(C(=O)CC(C)(C)C3)C(c3cnn(C)c3)C3=C2CC(C)(C)CC3=O)cc1	15.6
C[C@@H]1CN([C@@H](C)CO)C(=O)c2cccc(NC(=O)c3ccc(-c4nccs4)cc3)c2O[C@@H]1CN(C)S(=O)(=O)c1cccs1	29.4
ONC=Nc1ccc2nnc(-c3ccccc3)n2n1	20.7
C[C@@H]1CCCCO[C@@H](CN(C)S(=O)(=O)c2ccccc2)[C@@H](C)CN([C@H](C)CO)C(=O)c2cc(NC(=O)Nc3ccc(C(F)(F)F)cc3)ccc2O1	182.7*
CC(C)NC(=O)Nc1ccc2c(c1)C(=O)N([C@H](C)CO)C[C@@H](C)[C@@H](CN(C)S(C)(=O)=O)O2	-10.0
CC1=C(C(=O)NN)Sc2ccccc2N1	-13.1
CSc1nnc2c(n1)OC(C)Nc1ccccc1-2 (stereo unspecified)	31.5
C[C@@H]1CN([C@@H](C)CO)C(=O)c2cc(NC(=O)Nc3ccc(C(F)(F)F)cc3)ccc2O[C@H]1CN(C)S(C)(=O)=O	38.4
C[C@H]1CN([C@@H](C)CO)C(=O)c2cc(NS(=O)(=O)c3ccc(F)cc3)ccc2O[C@@H]1CN(C)Cc1ccc(C(=O)O)cc1	-13.1
COc1ccc(-c2cc(C(F)F)n3ncc(C(=O)Nc4cccc(S(=O)(=O)N5CCOCC5)c4)c3n2)cc1	132.6*
C[C@H]1CN([C@@H](C)CO)C(=O)Cc2cc(N(C)C)ccc2O[C@@H]1CN(C)Cc1ccc(Oc2ccccc2)cc1	135.0*
COc1ccc2c(c1)c(=O)oc1cc(O)ccc12	4.4
C[C@H](CO)N1C[C@H](C)[C@H](CN(C)Cc2ccccc2)Oc2ccc(NC(=O)NC3CCCCC3)cc2CC1=O	-1.2
C[C@H](CO)N1C[C@H](C)[C@H](CN(C)C(=O)Nc2cccc3ccccc23)Oc2ccc(NC(=O)Nc3ccc(C(F)(F)F)cc3)cc2CC1=O	-6.5
CN(/N=C/c1ccccc1)C1=NS(=O)(=O)c2ccccc21	96.1*
CC(C)NC(=O)N(C)C[C@@H]1OCCCC[C@@H](C)Oc2ccc(NS(=O)(=O)c3ccc(Cl)cc3)cc2C(=O)N([C@H](C)CO)C[C@@H]1C	10.8
Cc1nc(-c2ccccc2)sc1C(=O)C1C(=O)C(=O)N(CCCN2CCOCC2)C1c1cccs1 (stereo unspecified)	115.1*
C[C@@H]1CN([C@H](C)CO)C(=O)Cc2cc(NC(=O)Nc3ccc4c(c3)OCO4)ccc2O[C@@H]1CN(C)CC1CCCCC1	4.3
O=C1CCC(c2cccs2)=NN1CO	0.1
Cc1ccc(S(=O)(=O)N(C)C[C@H]2OCCCC[C@@H](C)Oc3ccc(NC(=O)Nc4ccc(C(F)(F)F)cc4)cc3C(=O)N([C@H](C)CO)C[C@@H]2C)cc1	21.9
C[C@H]1CN([C@@H](C)CO)C(=O)Cc2cc(NC(=O)Nc3ccc(C(F)(F)F)cc3)ccc2O[C@H]1CN(C)CC1CCCCC1	-1.8
C[C@H]1CN([C@@H](C)CO)C(=O)Cc2cc(NS(=O)(=O)c3cn(C)cn3)ccc2O[C@@H]1CN(C)Cc1ccc(Oc2ccccc2)cc1	-7.0
C[C@H]1CN([C@@H](C)CO)C(=O)Cc2cc(NC(=O)CCC(F)(F)F)ccc2O[C@@H]1CN(C)Cc1ccncc1	-0.7
Cc1ccc2nc(Nc3nc(CSc4nc5ccccc5s4)cc(=O)[nH]3)nc(C)c2c1	165.7*
CC(C)OC(=O)CCN1C(=O)/C(=C/c2ccccc2)SC1=S	35.9
Cc1ccc(S(=O)(=O)N(C)C[C@@H]2Oc3c(NS(=O)(=O)c4cn(C)cn4)cccc3C(=O)N([C@H](C)CO)C[C@H]2C)cc1	22.0
CNC[C@H]1Oc2ccc(NS(=O)(=O)c3cn(C)cn3)cc2C(=O)N([C@@H](C)CO)C[C@H]1C	12.1
NNC(=O)CS(=O)(=O)c1ccc(C(F)(F)F)cn1	-3.6
C[C@H](CO)N1C[C@H](C)[C@@H](CN(C)S(C)(=O)=O)Oc2ccc(NC(=O)CCCN(C)C)cc2C1=O	-15.7
